20 compounds from PubChem BioAssay can be followed below.

As usually defined, the inhibition is the drop in the measured response relative to a control, in per cent.

Unmarked numbers belong to inactive results. For some of these results: Results with a measured potency or affinity are listed apart. Activity calls are given as the source filed them. Unless noted, no rule for the calls is given here.

Test [1] in a line: antimalarial activity against Dd2 strain (AID 2302;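 active = growth inhibition above 50% at the single 2 µM test dose, taken to imply half-maximal potency below 2 µM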;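 also: 0% = DMSO untreated growth and 100% = chloroquine plus artemisinin killed control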). To be noted: P. falciparum Dd2 in RBCs, LDH growth readout, 72 h; at 2 µM; stronger effect = higher value.
A short description of test [2]: HepG2 cytotoxicity, primary screen, cytotoxicity control for P. falciparum antimalarial project, cell-based, ATP luminescence (AID 2303;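 active = inhibition above 50%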;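 also: 0% = DMSO wells and 100% = digitonin-killed cells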). To be noted: HepG2 viability, 24-48 h, at 10 µM, stronger effect = higher value.
The target of test [3] is L-lactate dehydrogenase (Plasmodium falciparum (isolate CDC / Honduras)) (UniProt Q27743). The test is described as follows: PfLDH activity inhibition – cell lysate, 3D7 strain, counter-screen for P. falciparum growth inhibition project (AID 2304).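 Also: 0% = vehicle and 100% = reference inhibitor.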 To be noted: P. falciparum 3D7 crude extract, LDH APAD/NBT absorbance; at 2 µM; stronger effect = higher value. On the technique in general: Counterscreens check selectivity or assay interference.

A short description of test [4]: inhibition of 3D7 malaria parasite growth – strain 3D7 (AID 2306).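 Also: 0% = DMSO wells and 100% = chloroquine plus artemisinin control wells.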 To be noted: P. falciparum 3D7 erythrocytic growth, LDH absorbance, 72 h; at 2 µM; stronger effect = higher value.
Test [5] deals with Calcium-dependent protein kinase 1 (Plasmodium falciparum (isolate 3D7)) (UniProt P62344). The test is described as follows: PfCDPK1 kinase inhibitors, biochemical, TCAMS library (AID 1159585; cut-off not given, nearly all actives have IC50 up to about 0.98 µM;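 also: inhibitors leave more ATP so luminescence rises with inhibition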). To be noted: recombinant PfCDPK1, Kinase-Glo ATP depletion luminescence.
Test [6] addresses Plasmodium falciparum protein kinase 6 (PK6, PF3D7_1337100) (UniProt Q8IDW1). The test is described as follows: PfPK6 kinase inhibitors, biochemical, TCAMS library (AID 1159586). To be noted: recombinant PfPK6, Kinase-Glo ATP depletion luminescence. On the technique in general: In Kinase-Glo more light means more ATP remaining.
Test [7] deals with Protein kinase 7 (PK7), Plasmodium falciparum 3D7 (PF3D7_0213400) (UniProt Q7YTF7). The test can be described thus: inhibition of Plasmodium PK7 catalytic activity – biochemical, TCAMS antimalarial set, Kinase-Glo luminescence (AID 1159587). To be noted: recombinant PfPK7, Kinase-Glo ATP depletion luminescence.
Test [8] concerns the target Calcium-dependent protein kinase 4 (Plasmodium falciparum (isolate 3D7)) (UniProt Q8IBS5). The test can be described thus: PfCDPK4 kinase inhibitors, biochemical, TCAMS library (AID 1159588; cut-off not given, nearly all actives have IC50 up to about 0.91 µM). To be noted: recombinant PfCDPK4, Kinase-Glo ATP depletion luminescence.

Protein kinase 7 (PK7), Plasmodium falciparum 3D7 (PF3D7_0213400), sequence (Q7YTF7 1-343): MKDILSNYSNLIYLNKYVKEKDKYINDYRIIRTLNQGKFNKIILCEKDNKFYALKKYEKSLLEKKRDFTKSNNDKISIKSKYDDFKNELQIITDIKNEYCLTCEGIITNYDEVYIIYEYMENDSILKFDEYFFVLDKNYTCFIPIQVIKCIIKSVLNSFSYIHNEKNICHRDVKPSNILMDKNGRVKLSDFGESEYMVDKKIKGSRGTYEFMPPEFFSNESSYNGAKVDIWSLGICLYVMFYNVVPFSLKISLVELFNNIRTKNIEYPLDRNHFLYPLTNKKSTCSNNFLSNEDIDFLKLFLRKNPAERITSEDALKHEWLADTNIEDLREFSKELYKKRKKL
Plasmodium falciparum protein kinase 6 (PK6, PF3D7_1337100), sequence (Q8IDW1 1-305): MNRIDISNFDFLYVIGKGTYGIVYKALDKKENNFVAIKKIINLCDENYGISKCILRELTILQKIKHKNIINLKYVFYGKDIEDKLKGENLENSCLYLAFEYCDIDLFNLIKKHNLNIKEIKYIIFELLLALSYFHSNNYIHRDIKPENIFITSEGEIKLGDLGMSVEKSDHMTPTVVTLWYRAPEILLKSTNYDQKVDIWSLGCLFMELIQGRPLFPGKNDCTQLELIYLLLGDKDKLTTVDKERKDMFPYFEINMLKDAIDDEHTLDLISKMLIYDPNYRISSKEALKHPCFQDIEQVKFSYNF
L-lactate dehydrogenase (Plasmodium falciparum (isolate CDC / Honduras)), sequence (Q27743 whole entry, looked up): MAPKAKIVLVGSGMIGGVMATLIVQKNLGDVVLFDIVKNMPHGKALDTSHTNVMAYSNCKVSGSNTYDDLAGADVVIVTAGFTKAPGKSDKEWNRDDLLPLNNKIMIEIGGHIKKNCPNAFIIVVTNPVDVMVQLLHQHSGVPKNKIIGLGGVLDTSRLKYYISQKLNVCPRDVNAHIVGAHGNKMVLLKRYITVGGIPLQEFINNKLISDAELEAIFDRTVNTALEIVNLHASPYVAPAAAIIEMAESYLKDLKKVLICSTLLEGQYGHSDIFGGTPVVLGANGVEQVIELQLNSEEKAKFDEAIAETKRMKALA
Calcium-dependent protein kinase 4 (Plasmodium falciparum (isolate 3D7)), sequence (Q8IBS5 whole entry, looked up): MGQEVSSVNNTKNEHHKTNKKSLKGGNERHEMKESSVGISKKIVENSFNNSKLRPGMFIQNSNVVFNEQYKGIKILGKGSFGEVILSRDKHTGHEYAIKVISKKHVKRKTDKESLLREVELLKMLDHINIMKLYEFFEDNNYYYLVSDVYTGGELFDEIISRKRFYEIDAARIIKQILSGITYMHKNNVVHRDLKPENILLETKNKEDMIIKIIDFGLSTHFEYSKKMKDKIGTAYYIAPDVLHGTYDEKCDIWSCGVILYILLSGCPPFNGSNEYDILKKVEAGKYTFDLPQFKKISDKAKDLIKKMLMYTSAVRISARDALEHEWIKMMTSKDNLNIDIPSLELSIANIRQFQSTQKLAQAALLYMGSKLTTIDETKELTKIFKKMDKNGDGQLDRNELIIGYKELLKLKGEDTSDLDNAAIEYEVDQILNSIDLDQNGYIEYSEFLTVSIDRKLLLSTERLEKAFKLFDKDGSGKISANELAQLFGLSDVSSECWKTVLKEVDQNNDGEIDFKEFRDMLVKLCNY
Calcium-dependent protein kinase 1 (Plasmodium falciparum (isolate 3D7)), sequence (P62344 whole entry, looked up): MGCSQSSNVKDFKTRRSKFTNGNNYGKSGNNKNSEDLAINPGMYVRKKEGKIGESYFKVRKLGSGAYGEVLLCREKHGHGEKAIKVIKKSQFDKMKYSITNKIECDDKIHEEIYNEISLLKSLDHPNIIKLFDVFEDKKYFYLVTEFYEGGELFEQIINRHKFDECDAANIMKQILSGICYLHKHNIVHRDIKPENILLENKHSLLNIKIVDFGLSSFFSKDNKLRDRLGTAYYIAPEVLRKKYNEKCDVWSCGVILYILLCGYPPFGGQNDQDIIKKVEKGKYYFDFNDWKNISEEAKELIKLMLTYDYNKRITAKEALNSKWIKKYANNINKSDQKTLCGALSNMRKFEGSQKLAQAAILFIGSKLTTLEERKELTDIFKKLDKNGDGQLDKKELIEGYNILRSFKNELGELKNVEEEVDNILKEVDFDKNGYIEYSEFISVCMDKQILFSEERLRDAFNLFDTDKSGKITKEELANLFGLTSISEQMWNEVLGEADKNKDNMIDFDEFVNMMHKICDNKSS

Consider `O=C(CC1NC(=O)c2ccccc21)Nc1ccc(-c2cccc(-c3nc4ccc(C(F)(F)F)cc4[nH]3)c2)cc1` (stereo not given), for which the growth inhibition was 36% in test [1] and 95% (active) in test [4]. Further, the inhibition in test [2] was 69% (active); in test [3] it was -4%. In addition, the result in test [5], in test [6], in test [7] and in test [8] was inactive.
Consider `Cc1c(C)n(C2CCCCC2)c2ncnc(OC3CCN(CC(=O)NC4CC4)CC3)c12`, for which the growth inhibition is 72% (active) in test [1] and 94% (active) in test [4]. The inhibition in test [2] was 21%; in test [3], -2%. The result in test [5], in test [6], in test [7] and in test [8] was inactive.
On to `CC(C)c1ccc(NC(=O)NC2CCN(CCCCCN(C)C(=O)/C=C/c3ccc(Cl)c(Cl)c3)C2)cc1` (stereo not given), for which the growth inhibition in test [1] was 3%; in test [4] it was 99% (active). The inhibition in test [2] was 28%; in test [3], -2%. Moreover, the result in test [5], in test [6], in test [7] and in test [8] was inactive.
Turning to `Cn1c(=N)cc(-c2ccc(Br)cc2)c2c(=O)[nH]c(N)nc21`, the values for the growth inhibition in test [1] and in test [4] were 57% (active) and 80% (active), respectively. Also, the inhibition in test [2] was 5%; in test [3] it was 1%. The result in test [5], in test [6], in test [7] and in test [8] was inactive.
On to `CCn1c(Sc2ccc(C#N)c([N+](=O)[O-])c2)nnc1-c1ccc(OC)cc1`, for which the growth inhibition is 94% (active) in test [1] and 98% (active) in test [4]. Further, the inhibition in test [2] is -8%; in test [3] it was 2%. For the same compound, the result in test [5], in test [6], in test [7] and in test [8] was inactive.
Take `Cc1cccc(C)c1CNc1nc(N2CCOCC2)cc2c(C)c(C)[nH]c12`: the growth inhibition in test [1] is 64% (active); in test [4], 92% (active). The values for the inhibition in test [2] and in test [3] were 51% (active) and -4%, respectively. Also, the outcome in test [5], in test [6], in test [7] and in test [8] was inactive.
Consider `CCOC(=O)COc1cccc(CNc2ccc3nc(N)nc(N)c3c2)c1`, for which the growth inhibition in test [1] is 99% (active); in test [4], 100% (active). Moreover, the inhibition was 18% in test [2] and 4% in test [3]. In addition, the outcome in test [5], in test [6], in test [7] and in test [8] was inactive.
With `Cc1cc(NC(=O)NCCN2CCC(NC(=O)c3ccc(C(F)(F)F)cc3)CC2)c2ccccc2n1`, the growth inhibition was 75% (active) in test [1] and 98% (active) in test [4]. Further, the inhibition in test [2] was 3%; in test [3], -3%. Moreover, the result in test [5], in test [6], in test [7] and in test [8] was inactive.
Take `COc1ccc(OCCON)cc1`: the values for the growth inhibition in test [1] and in test [4] were -3% and 98% (active), respectively. The inhibition in test [2] is 0%; in test [3] it was -2%. Besides, the result in test [5], in test [6], in test [7] and in test [8] was inactive.
As to `CCCCCCC(C)c1cc(O)c2c(c1)OC(C)(C)C=C2c1ccncc1` (stereo not given), the growth inhibition was 29% in test [1] and 98% (active) in test [4]. The inhibition in test [2] is -7%; in test [3] it was 0%. In addition, the outcome in test [5], in test [6], in test [7] and in test [8] was inactive.
For the compound `NC(=O)Nc1ccc2c(Nc3ccc(OCc4ccccc4)cc3)ncnc2c1`, the growth inhibition in test [1] is 20%; in test [4], 84% (active). Besides, the values for the inhibition in test [2] and in test [3] were -1% and 3%, respectively. Further, the result in test [5], in test [6], in test [7] and in test [8] was inactive.
Take `Nc1nc(N)c2c(Cc3ccc(Br)cc3)cccc2n1`: the growth inhibition is 20% in test [1] and 99% (active) in test [4]. Also, the inhibition was 28% in test [2] and 0% in test [3]. For the same compound, the outcome in test [5], in test [6], in test [7] and in test [8] was inactive.
Regarding `O=C(/C=C/c1ccc(Cl)c(Cl)c1)NC1CCN(Cc2cccc(O)c2)CC1`, the figures for the growth inhibition in test [1] and in test [4] were -1% and 94% (active), respectively. For the same compound, the inhibition is -3% in test [2] and -1% in test [3]. Also, the result in test [5], in test [6], in test [7] and in test [8] was inactive.
As to `O=C(Nc1cccc(CN2CCN(Cc3cccc(O)c3)CC2)c1)c1ccc(Cl)c(Cl)c1`, the growth inhibition is 35% in test [1] and 100% (active) in test [4]. The inhibition in test [2] was 28%; in test [3] it was -1%. Further, the result in test [5], in test [6], in test [7] and in test [8] was inactive.
Regarding `Nc1ccc(-c2nc3ccc(Oc4ccc5nc(-c6ccc(N)cc6)[nH]c5c4)cc3[nH]2)cc1`, the values for the growth inhibition in test [1] and in test [4] were 99% (active) and 100% (active), respectively. For the same compound, the figures for the inhibition in test [2] and in test [3] were 18% and 7%, respectively. Besides, the result in test [5], in test [6], in test [7] and in test [8] was inactive.
Regarding `CCC(C(=O)Nc1ccccc1)n1nc(-c2ccc(C)c(S(=O)(=O)N3CCCCC3)c2)ccc1=O` (stereo not given), the growth inhibition in test [1] is 67% (active); in test [4] it was 85% (active). In addition, the results for the inhibition in test [2] and in test [3] were -2% and 4%, respectively. Besides, the outcome in test [5], in test [6], in test [7] and in test [8] was inactive.
With `Cc1cc(O)c2c(c1)OC(C)(C)C=C2C1=CCN(Cc2ccccc2)CC1`, the growth inhibition in test [1] was 1%; in test [4], 96% (active). Further, the inhibition in test [2] is -2%; in test [3] it was -3%. Besides, the outcome in test [5], in test [6], in test [7] and in test [8] was inactive.
Consider `CCCOc1cc(O)c(-c2n[nH]c(C)c2Oc2ccccc2)cc1CC`, for which the growth inhibition in test [1] is 46%; in test [4], 91% (active). Also, the results for the inhibition in test [2] and in test [3] were -14% and 1%, respectively. The result in test [5], in test [6], in test [7] and in test [8] was inactive.
For the compound `CN1CCC(NCc2ccc(-c3cccc(S(=O)(=O)NCc4ccccc4)c3)cc2)CC1`, the growth inhibition in test [1] is 94% (active); in test [4], 101% (active). The figures for the inhibition in test [2] and in test [3] were 72% (active) and -3%, respectively. Besides, the result in test [5], in test [6], in test [7] and in test [8] was inactive.
As for `N#Cc1cccc(-c2cccc(C(=O)NC3CCC(CCN4CCc5ccc(C#N)cc5CC4)CC3)c2)c1` (stereo not given), the growth inhibition is 57% (active) in test [1] and 99% (active) in test [4]. The values for the inhibition in test [2] and in test [3] were 31% and -6%, respectively. In addition, the result in test [5], in test [6], in test [7] and in test [8] was inactive.
